This passage reports AC50 and outcome results from PubChem BioAssay (EPA / NIEHS).

Read-out in assay [1]: Interleukin-1 alpha (IL1a), IL1A (gene 3552)
In words: BSK_KF3CT_IL1a: BioMAP Diversity Plus: KF3CT Assay for Interleukin-1 alpha (IL1a) Biomarker Activity (AID 2283070). The conditions noted are these: primary human keratinocytes with fibroblasts; actives raise or lower the signal. The procedure, abridged: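 Human keratinocyte plus foreskin fibroblast primary co-culture, sampled 24 h after chemical dosing. IL-1a measured by ELISA; responses fitted bidirectionally against DMSO baseline (negative control), so gain or loss of signal both count.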

Read-out in assay [2]: TIMP metallopeptidase inhibitor 2 (TIMP2), TIMP2 (gene 7077)
In words: BSK_KF3CT_TIMP2: BioMAP Diversity Plus: KF3CT Assay for TIMP metallopeptidase inhibitor 2 (TIMP2) Biomarker Activity (AID 2283071). The conditions noted are these: primary human keratinocytes with fibroblasts; actives raise or lower the signal. The procedure, abridged:
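Human primary keratinocyte/foreskin fibroblast co-culture dosed with chemical and sampled at 24 h. TIMP-2 levels quantified by ELISA; bidirectional fitting against DMSO negative control as baseline.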

Read-out in assay [3]: Transforming growth factor beta 1 (TGFb1), TGFB1 (gene 7040)
Put plainly: BSK_KF3CT_TGFb1: BioMAP Diversity Plus: KF3CT Assay for Transforming growth factor beta 1 (TGFb1) Biomarker Activity (AID 2283072). The conditions noted are these: primary human keratinocytes with fibroblasts; actives raise or lower the signal. The procedure, abridged:
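Human keratinocyte plus foreskin fibroblast primary co-culture, dosed with chemical for 24 h. TGF-b1 quantified by ELISA. Activity fitted bidirectionally against DMSO negative control as baseline.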

Read-out in assay [4]: C-C motif chemokine 2 (Homo sapiens) (UniProt P13500)
In words: BSK_KF3CT_MCP1: BioMAP Diversity Plus: KF3CT Assay for Monocyte Chemoattractant Protein 1 (MCP1/CCL2) Biomarker Activity (AID 2283073). The conditions noted are these: primary human keratinocytes with fibroblasts; actives raise or lower the signal. The procedure, abridged:
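KF3CT skin co-culture (keratinocytes/foreskin fibroblasts), 24 h post-dose; MCP-1 by ELISA; gain/loss of signal fit bidirectionally vs DMSO baseline.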

Read-out in assay [5]: Matrix Metallopeptidase 9 (MMP9), MMP9 (gene 4318)
In words: BSK_KF3CT_MMP9: BioMAP Diversity Plus: KF3CT Assay for Matrix Metallopeptidase 9 (MMP9) Biomarker Activity (AID 2283074).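 On AC50: MMP9 protein level quantified by ELISA in the co-culture.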 The conditions noted are these: primary human keratinocytes with fibroblasts; actives raise or lower the signal. An outline of the steps:
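Keratinocyte plus foreskin fibroblast human primary skin co-culture was dosed with chemical and MMP-9 was quantified by ELISA 24 h later. Bidirectional curve fitting used DMSO as negative control and activity baseline.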

Read-out in assay [6]: urokinase plasminogen activator (uPA), PLAU (gene 5328)
In words: BSK_KF3CT_uPA: BioMAP Diversity Plus: KF3CT Assay for urokinase plasminogen activator (uPA) Biomarker Activity (AID 2283075). The conditions noted are these: primary human keratinocytes with fibroblasts; actives raise or lower the signal. The procedure, abridged: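 Human keratinocyte plus foreskin fibroblast primary co-culture exposed to chemical for 24 h. uPA levels were quantified by ELISA, and activity was fitted bidirectionally against a DMSO negative-control baseline.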

Read-out in assay [7]: CD40, CD40 (gene 958)
Put plainly: BSK_LPS_CD40: BioMAP Diversity Plus: LPS Assay for CD40 Biomarker Activity (AID 2283076). Conditions: primary human HUVEC with PBMC; actives raise or lower the signal. The procedure, abridged: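 ELISA readout of CD40 in HUVEC/PBMC co-culture (BSK_LPS system), 24 h post-dosing; bidirectional curve fit, DMSO baseline; parallel SRB total-protein staining for cytotoxicity.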

Read-out in assay [8]: E-selectin (Homo sapiens) (UniProt P16581)
Put plainly: BSK_LPS_Eselectin: BioMAP Diversity Plus: LPS Assay for Eselectin Biomarker Activity (AID 2283077). Conditions: primary human HUVEC with PBMC; actives raise or lower the signal. An outline of the steps:
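ELISA readout of E-selectin, 24 h post-dose, HUVEC + PBMC co-culture (LPS system). Gain or loss of signal vs DMSO baseline, bidirectional fit.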

Read-out in assay [9]: Interleukin-8 (IL8), CXCL8 (gene 3576)
Put plainly: BSK_LPS_IL8: BioMAP Diversity Plus: LPS Assay for Interleukin-8 (IL8) Biomarker Activity (AID 2283078). The conditions noted are these: primary human HUVEC with PBMC; actives raise or lower the signal. An outline of the steps:
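HUVEC + PBMC co-culture, LPS-activated; test chemicals dosed, IL-8 read by ELISA at 24 h. Bidirectional curve fit vs DMSO baseline (gain or loss of signal).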

The nature of assay [10]: BSK_LPS_SRB: Viability Assessment in the BioMAP Diversity Plus: LPS Assay (AID 2283079).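 Further: total protein by sulforhodamine B absorbance as a cytotoxicity measure; measured one day after compound addition.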 Conditions: primary human HUVEC with PBMC. An outline of the steps: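 HUVEC + PBMC co-culture, LPS-stimulated; compound 24 h. 10% TCA fix, 0.1% SRB stain, A560. Bidirectional fit vs DMSO.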
Read-out in assay [11]: Interleukin-1 alpha (IL1a), IL1A (gene 3552)
Put plainly: BSK_LPS_IL1a: BioMAP Diversity Plus: LPS Assay for Interleukin-1 alpha (IL1a) Biomarker Activity (AID 2283080). Conditions: primary human HUVEC with PBMC; actives raise or lower the signal. An outline of the steps:
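HUVEC/PBMC co-culture, LPS system; 24 h after dosing; IL-1a by ELISA; gain or loss of signal fitted bidirectionally vs DMSO baseline.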

Read-out in assay [12]: Monocyte Chemoattractant Protein-1 (MCP1), CCL2 (gene 6347)
In words: BSK_LPS_MCP1: BioMAP Diversity Plus: LPS Assay for Monocyte Chemoattractant Protein-1 (MCP1) Biomarker Activity (AID 2283081).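 On AC50: secreted MCP-1 protein quantified by ELISA in culture supernatant.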 The conditions noted are these: primary human HUVEC with PBMC; actives raise or lower the signal. An outline of the steps: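 ELISA read-out of MCP-1 after 24 h chemical dosing of a human umbilical vein endothelial cell/peripheral blood mononuclear cell co-culture stimulated with LPS. Gain or loss of signal fitted relative to DMSO controls.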

A short description of assay [13]: BSK_LPS_PGE2: BioMAP Diversity Plus: LPS Assay for Prostaglandin E2 (PGE2) Biomarker Activity (AID 2283082).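 On AC50: secreted prostaglandin E2 measured by ELISA in LPS-stimulated co-culture.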 The conditions noted are these: primary human HUVEC with PBMC; actives raise or lower the signal. The procedure, abridged:
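HUVEC plus PBMC co-culture stimulated with LPS; secreted PGE2 quantified by ELISA 24 h after chemical dosing. Activity fitted bidirectionally against DMSO as negative control and baseline; parallel SRB total-protein staining served as cytotoxicity check.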

Read-out in assay [14]: Macrophage colony-stimulating factor (MCSF), CSF1 (gene 1435)
In words: BSK_LPS_MCSF: BioMAP Diversity Plus: LPS Assay for Macrophage colony-stimulating factor (MCSF) Biomarker Activity (AID 2283083). Conditions: primary human HUVEC with PBMC; actives raise or lower the signal. An outline of the steps:
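HUVEC + PBMC co-culture (human primary), 24 h post-dose; M-CSF by ELISA; gain/loss of signal fitted bidirectionally vs DMSO baseline.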

Read-out in assay [15]: Tissue Factor, F3 (gene 2152)
In words: BSK_LPS_TissueFactor: BioMAP Diversity Plus: LPS Assay for Tissue Factor Biomarker Activity (AID 2283084). Conditions: primary human HUVEC with PBMC; actives raise or lower the signal. The procedure, abridged: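 HUVEC/PBMC co-culture, LPS-activated; CD142 ELISA read 24 h post-dose; bidirectional curve fit vs DMSO negative control.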

Read-out in assay [16]: Tumor necrosis factor (Homo sapiens) (UniProt P01375)
Put plainly: BSK_LPS_TNFa: BioMAP Diversity Plus: LPS Assay for Tumour Necrosis Factor alpha (TNFa) Biomarker Activity (AID 2283085).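 On AC50: TNFa protein level quantified by ELISA in the co-culture.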 Conditions: primary human HUVEC with PBMC; actives raise or lower the signal. The procedure, abridged: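 Human umbilical vein endothelial cells co-cultured with PBMC were exposed to test chemical and TNFa measured by ELISA 24 h after dosing. Bidirectional curve fitting was done relative to DMSO as negative control and baseline.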

Read-out in assay [17]: Vascular cell adhesion molecule 1 (VCAM1), VCAM1 (gene 7412)
Put plainly: BSK_LPS_VCAM1: BioMAP Diversity Plus: LPS Assay for Vascular cell adhesion molecule 1 (VCAM1) Biomarker Activity (AID 2283086). The conditions noted are these: primary human HUVEC with PBMC; actives raise or lower the signal. An outline of the steps:
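Human umbilical vein endothelial cells co-cultured with peripheral blood mononuclear cells under LPS stimulation were exposed to test chemical for 24 h. VCAM-1 levels were then measured by ELISA, with bidirectional curve fitting relative to DMSO as negative control and baseline.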

Read-out in assay [18]: CD38, CD38 (gene 952)
In words: BSK_SAg_CD38: BioMAP Diversity Plus: SAg Assay for CD38 Biomarker Activity (AID 2283087). Conditions: primary human HUVEC with PBMC; actives raise or lower the signal. The procedure, abridged: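 Fluorescence ELISA of cell-surface CD38 served as the read-out, with either increase or decrease fitted against DMSO controls. Cells were a human umbilical vein endothelium plus PBMC co-culture under SEB/TSST-1 stimulation, measured 24 h after dosing.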

Read-out in assay [19]: CD40, CD40 (gene 958)
Put plainly: BSK_SAg_CD40: BioMAP Diversity Plus: SAg Assay for CD40 Biomarker Activity (AID 2283088). Conditions: primary human HUVEC with PBMC; actives raise or lower the signal. The procedure, abridged: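 HUVEC/PBMC co-culture, 24 h post-dose; CD40 by ELISA, fluorescence intensity; bidirectional fit vs DMSO negative control.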

Read-out in assay [20]: CD69, CD69 (gene 969)
Put plainly: BSK_SAg_CD69: BioMAP Diversity Plus: SAg Assay for CD69 Biomarker Activity (AID 2283089).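 On AC50: cell surface CD69 protein quantified by ELISA with fluorescence detection.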 Conditions: primary human HUVEC with PBMC; actives raise or lower the signal. An outline of the steps: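 ELISA, fluorescence read-out: CD69 on human umbilical vein endothelial cell + PBMC co-culture, 24 h post-dosing. Gain or loss of signal fitted bidirectionally against DMSO baseline.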

Several values for one entry are separate records, joined by “and”; a condition that tells them apart may be missing. Identical values can stand only once. More than one record can exist for a structure, and the calls need not agree. Activity calls are given as the source filed them. How the source made its calls: active means hit-call score of the fitted dose curve at least 0.9, where 1 is the maximum; inactive means score below 0.9.

Chain of E-selectin (Homo sapiens) (P16581 whole entry, looked up): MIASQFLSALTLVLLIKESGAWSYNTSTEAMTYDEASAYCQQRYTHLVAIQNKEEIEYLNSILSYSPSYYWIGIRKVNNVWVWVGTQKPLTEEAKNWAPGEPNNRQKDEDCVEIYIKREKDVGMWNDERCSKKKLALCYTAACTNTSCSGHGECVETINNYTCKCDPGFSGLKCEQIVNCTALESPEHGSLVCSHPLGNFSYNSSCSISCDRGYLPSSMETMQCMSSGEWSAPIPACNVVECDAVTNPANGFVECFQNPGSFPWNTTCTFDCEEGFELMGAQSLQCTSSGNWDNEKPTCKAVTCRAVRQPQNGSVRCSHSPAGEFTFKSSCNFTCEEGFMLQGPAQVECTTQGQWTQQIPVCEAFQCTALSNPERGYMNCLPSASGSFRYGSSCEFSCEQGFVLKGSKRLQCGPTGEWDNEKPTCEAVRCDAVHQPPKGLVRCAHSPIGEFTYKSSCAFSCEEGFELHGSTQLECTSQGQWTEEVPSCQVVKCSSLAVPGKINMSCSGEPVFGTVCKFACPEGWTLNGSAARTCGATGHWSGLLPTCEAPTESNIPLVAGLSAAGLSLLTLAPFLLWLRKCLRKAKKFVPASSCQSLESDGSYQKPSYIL
Chain of Tumor necrosis factor (Homo sapiens) (P01375 whole entry, looked up): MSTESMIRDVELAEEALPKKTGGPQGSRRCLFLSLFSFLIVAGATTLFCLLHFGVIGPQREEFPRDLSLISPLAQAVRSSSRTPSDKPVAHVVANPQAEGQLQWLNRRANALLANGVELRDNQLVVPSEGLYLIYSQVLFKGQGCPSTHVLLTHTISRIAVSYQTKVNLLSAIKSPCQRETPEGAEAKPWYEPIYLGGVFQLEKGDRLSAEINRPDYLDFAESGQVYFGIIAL

With `CCCCNC(=O)OCC#CI`, the AC50 is 30.1 µM (active) and 20 µM (active) in assay [1]; 32.5 µM (active) and 20.4 µM (active) in assay [2]; 30.1 µM (active) and 14.9 µM (active) in [3]; 32.8 µM (active) and 20 µM (active) in assay [4]; 29.4 µM (active) and 13.7 µM (active) in assay [5]; 29.6 µM (active) and 15.1 µM (active) in assay [6]. In addition, the concentration at half-maximal activity (AC50) in [7] was 13.6 µM (active) and 9.3 µM (active); in assay [8], 31.3 µM (active) and 29.8 µM (active); in assay [9], 19 µM (active) and 16.3 µM (active); in assay [10], 26.7 µM (active); in assay [11] it was 23.2 µM (active) and 13 µM (active); in assay [12] it was 30.9 µM (active) and 16.6 µM (active). The AC50 in assay [13] is 36 µM (active); in assay [14], 20 µM (active) and 17.1 µM (active); in [15], 15.6 µM (active) and 13.7 µM (active); in assay [16], 13.2 µM (active) and 12.3 µM (active); in assay [17], 24.9 µM (active) and 27.1 µM (active); in [18], 21.4 µM (active) and 17.4 µM (active). Moreover, the AC50 in [19] is 18.7 µM (active) and 22.5 µM (active); in assay [20], 21.9 µM (active) and 15.5 µM (active). The result in [13] was inactive.

Turning to `CO/C=C(/C(=O)OC)c1ccccc1Oc1cc(Oc2ccccc2C#N)ncn1`, the result in assay [1], in assay [2], in assay [3], in [4], in assay [5] and in assay [6] was inactive. Moreover, the outcome in assay [7], in assay [8], in [11], in assay [13], in assay [15] and in [16] was inactive. In addition, the result in assay [17] was inactive. Also, the AC50 was 2.7 µM (active) in [5]; 19.9 µM (active) and 10 µM (active) and 12.9 µM (active) in assay [7]; 10.9 µM (active) and 5.78 µM (active) and 5.72 µM (active) in assay [8]; 27.1 µM (active) [middle of 4 runs] in assay [12]; 9.64 µM (active) in assay [13]; 24.5 µM (active) [middle of 4 runs] in assay [14]. Also, the AC50 in assay [15] is 35.3 µM (active); in [16], 15.5 µM (active); in assay [17], 11 µM (active) and 8.26 µM (active) and 19.7 µM (active); in [18], 20 µM (active) [middle of 4 runs]; in assay [19], 20.6 µM (active) [middle of 4 runs]; in assay [20], 12.3 µM (active) [middle of 4 runs].

For `COc1nc(C)nc(NC(=O)NS(=O)(=O)c2ccccc2CCC(F)(F)F)n1`, the outcome in [1], in [2], in assay [3], in assay [4], in assay [5] and in assay [6] was inactive. For the same compound, the outcome in [7], in assay [8], in [9], in [10], in [11] and in assay [12] was inactive. Moreover, the outcome in [13], in assay [14], in assay [15], in [16], in assay [17] and in [18] was inactive. In addition, the result in [19] and in [20] was inactive. For the same compound, the AC50 in assay [5] was 23.7 µM (active).

As usually defined, the AC50 is the concentration giving half of the maximal activity seen.
